Many of the other results were omitted from the sample, so hits are more common in it than they were.
ST2 IL33 inh: IL1RL1 inhibition; Q01638; AlphaLISA ST2-Fc/biotin-IL-33 interaction, 1 h; inhibition, % for hits at 17 µM; 2.3% of 78,000 active; AID 1259354; in the data active = inhibition above about 30%
Target sequence (Q01638 whole entry, looked up): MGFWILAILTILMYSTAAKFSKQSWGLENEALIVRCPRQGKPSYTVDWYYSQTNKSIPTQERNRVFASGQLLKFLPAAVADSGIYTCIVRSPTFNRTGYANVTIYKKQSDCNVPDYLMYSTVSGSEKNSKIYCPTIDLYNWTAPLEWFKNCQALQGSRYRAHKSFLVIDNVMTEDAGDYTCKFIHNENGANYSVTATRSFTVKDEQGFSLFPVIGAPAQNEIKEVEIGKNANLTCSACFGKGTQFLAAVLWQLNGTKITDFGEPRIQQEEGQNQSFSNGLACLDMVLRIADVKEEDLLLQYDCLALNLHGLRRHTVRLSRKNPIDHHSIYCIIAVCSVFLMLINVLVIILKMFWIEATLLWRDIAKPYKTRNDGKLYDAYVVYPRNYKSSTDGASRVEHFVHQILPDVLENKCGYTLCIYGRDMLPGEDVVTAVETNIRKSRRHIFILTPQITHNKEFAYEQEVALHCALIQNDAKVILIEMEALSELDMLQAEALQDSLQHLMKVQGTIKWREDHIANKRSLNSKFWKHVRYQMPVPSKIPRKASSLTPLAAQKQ
Numbers stand for hits; . = inactive; ! = not active in a repeat.

SMILES	ST2 IL33 inh
Cc1ccc(N2NC(=O)/C(=C/c3ccc(Cl)cc3Cl)C2=O)cc1Cl	.
O=C(Nc1ccc(N2CCCC2)cc1)c1ccc(F)cc1	57%
COc1cc(/C=C2\N=C(SC)SC2=O)cc(OC)c1OC	30%
Cc1ccccc1CSC1=NCCN1C(=O)c1cccs1	.
CN(C)c1ccc(-c2nnc([C@H]3CCN(Cc4ccccc4)C3)o2)cc1	.
CCn1c(CCNC(=O)C(C)(C)C)nc2ccccc21	.
O=C1C(=Cc2ccc(-c3ccc([N+](=O)[O-])cc3Cl)o2)C(=O)c2ccccc21	.
COc1ccc(Cl)cc1NC(=O)c1cccs1	.
Brc1ccc(-c2noc(COc3ccccc3)n2)cc1	.
COc1ccc(OC)c(N/C=C(\C#N)c2nc(-c3cc4ccccc4oc3=O)cs2)c1	37.0%
COc1ccc(-c2nc(N(C)C)nc(C)c2C)cn1	.
COc1ccccc1/C=C/C1=NC(=C\c2cccc(Cl)c2Cl)/C(=O)O1	.
COc1ccc(CCC(=O)Nc2cccc(F)c2)cc1	.
O[C@@H]1C[C@@H](c2nc(-c3ccc(C(F)(F)F)cc3)no2)N(Cc2ccc(-c3ccccn3)cc2)C1	.
c1ccc(CNc2nc(NC3CCCCC3)nc(N3CCOCC3)n2)cc1	.
Cc1ccc(C(=O)Nc2cccc([N+](=O)[O-])c2)cc1Cl	.
O=C(Nc1ccc(Br)cc1)c1ccc(Cl)cc1Cl	.
Cc1[nH]c(=O)[nH]c(=O)c1CC(=O)N1C[C@@H]2C3CCC(CC3)[C@@H]2C1	.
CCN(c1ccccc1)S(=O)(=O)c1cc(OC)ccc1OC	.
Cc1ccccc1N1CCN(C2CCCN(C(=O)CCOc3ccccc3)C2)CC1 (stereo unspecified)	.
CCC1=C(c2ccc(OC)cc2)S(=O)(=O)N(CC(=O)NCC(C)c2ccccc2)C1=O (stereo unspecified)	.
CCOc1ccc2c(=O)c(-c3ccccc3OC)coc2c1	.
COc1ccc(-c2ncnn2-c2sc3c(c2C#N)CCCCC3)cc1OC	44%
O=[N+]([O-])c1cc2c(cc1C=Nc1ccc(O)c(-c3nc4ccccc4[nH]3)c1)OCO2	30.0%
CC1=C(C(=O)N2CCCCC2)C(c2ccc(Cl)cc2)n2ncnc2N1 (stereo unspecified)	.
SMILES	ST2 IL33 inh
COCCCn1ccnc1-c1ccc(-n2cccn2)cc1C	.
Cc1ccc(C2Nc3cc(C)c(C)cc3NC3=C2C(=O)CC(C)(C)C3)s1 (stereo unspecified)	.
O=C1C(=Cc2ccc(-c3ccc(F)cc3)o2)C(=O)c2ccccc21	.
Cn1c(CN2C[C@H](O)C[C@H]2c2nc(-c3ccccc3)no2)nc2ccccc21	.
COc1ccc(Br)c(C2Oc3nc(SC)nnc3-c3ccccc3N2C(C)=O)c1 (stereo unspecified)	.
Cc1cccn2c(CNC(=O)C(C)n3ccnc3C(C)C)cnc12 (stereo unspecified)	.
COc1ccc(NS(=O)(=O)c2cc(Br)cc3c2N(C(C)=O)C(C)C3)c(OC)c1 (stereo unspecified)	.
COc1ccc(C2CC(c3ccc(Br)cc3)=NN2C(=O)CCCC(=O)O)cc1 (stereo unspecified)	.
CCc1ccc(NC(=O)CSc2ccccc2)cc1	.
O=c1[nH]c2ccc(S(=O)(=O)Nc3cc(F)ccc3F)cc2s1	.
CCn1nc(C(C)C)cc1C(=O)N1CCn2c(C(N)=O)cnc2C1	.
CC(C)c1nccn1C(C)C(=O)N1CCC(Oc2ncccn2)CC1 (stereo unspecified)	.
O=C(c1ccc(N2CCC(NCCOc3cccnc3)CC2)cc1)N1CCc2ccccc2C1	.
CC1(C)CC(=O)C2=C(C1)Nc1[nH]c(=O)[nH]c(=O)c1C2c1ccccc1 (stereo unspecified)	.
O=C(O)c1cc([N+](=O)[O-])c(C(=O)O)cc1Oc1ccc(Cl)cc1	.
CC(C)n1c(-c2ccccc2)csc1=Nc1ccccc1	70%
Clc1ccc(-c2ncnn2-c2ccc(Br)cc2)cc1	33%!
CCOc1c(N2CCN(c3cc(C)ccc3C)CC2)c(=O)c1=O	.
Cc1cccc(C(=O)Nc2cccc([N+](=O)[O-])c2C)c1	.
O=C(Nc1ccc(N2CCCC2)cc1)c1cc(I)ccc1Cl	51%
CCCCOc1ccc(/C=c2\sc3nc(-c4cccs4)nn3c2=O)cc1OC	.
COc1cc(NC(=O)CCC2CCCN(C(=O)CCN3CCCCO3)C2)cc(OC)c1 (stereo unspecified)	.
COc1cc([N+](=O)[O-])ccc1-c1ccc(/C=C2\C(=O)ON=C2c2ccccc2)o1	34%
O=C(NC1CCCCCCC1)c1ccccc1	.
COc1ccc(/C=C2/C(=O)c3ccc(C(=O)O)cc3C2=O)cc1OC	.
SMILES	ST2 IL33 inh
COc1ccc2oc(=Nc3ccc(-c4ccccc4)cc3)c(C(N)=O)cc2c1	.
O=[N+]([O-])c1cc2c(cc1C=Nc1ccc3oc(-c4cccc(F)c4)nc3c1)OCO2	.
Cc1ccc(S(=O)(=O)N2CCN(S(=O)(=O)c3ccccc3)C2)cc1[N+](=O)[O-]	.
O=C1NC(=Nc2ccccc2)S/C1=C/c1cc2c(cc1Br)OCO2	.
O=S(=O)(NCc1ccccc1)NCc1csc(-c2ncccn2)n1	.
CCOC(=O)C1C(=O)C=C(c2cccs2)CC1c1cccc(F)c1 (stereo unspecified)	47.0%
Cc1ccc(NC(=O)COc2ccc(Cl)cc2)cc1[N+](=O)[O-]	.
CN(C)C(=O)c1nn(Cc2ccccc2)c2c1CN(Cc1nc3ccccc3n1C)CC2	.
COc1ccc(/C=C2\CCC/C(=C\c3ccc(OC)c(OC)c3)C2=O)cc1OC	30.0%
Cc1ccc(NC(=O)N2Cc3[nH]cnc3C[C@H]2c2nc(-c3ccc4ccccc4c3)no2)cc1	.
CCCOc1ccc(-c2nc(C(N)=O)c3c(n2)n(-c2ccc(F)cc2)c(=O)n3C)cc1OCC	.
N#C/C(=C/c1ccc(Br)cc1)c1nc(-c2cccs2)cs1	40%
COc1ccc(N=Cc2cc(Cl)cc([N+](=O)[O-])c2O)cc1Cl	.
CCOc1ccc(C2=C/C(=C/c3ccccc3OC)C(=O)O2)cc1	46%
CCOc1ccc(C2SC(NC(C)=O)=NN2C(C)=O)cc1 (stereo unspecified)	.
O=C(NCCNc1ccc(Cl)cc1[N+](=O)[O-])c1ccc(Br)o1	.
Cc1ccc(S(=O)(=O)N2CCN(c3nc(-c4ccc(C)o4)cs3)CC2)cc1	37%
Cn1c(=O)[nH]c(=O)c2c1nc(CN1CCN(Cc3ccccc3)CC1)n2Cc1ccccc1Cl	.
Cc1nn(-c2ccccn2)c2c1C(=O)/C(=C/Nc1ccc([N+](=O)[O-])cc1Br)CC2	.
Cc1ccc(S(=O)(=O)N2CCN(S(=O)(=O)c3ccc(C)c([N+](=O)[O-])c3)C2)cc1	.
COc1ccccc1/C=C/C1=NC(=C\c2cccc(Cl)c2)/C(=O)O1	34%
CC(=O)N1CCn2c3c(c4cc(C5CCCCC5)ccc42)CCCC31 (stereo unspecified)	.
O=C(c1ccc(NCc2cccnc2)nc1)N1CCCC(c2ccccc2)CC1 (stereo unspecified)	.
CCN(Cc1ccccc1)C(=O)CN1C(=O)CCc2cc(S(=O)(=O)N3CCCC3)ccc21	.
Fc1ccc(C2=NN(c3ccccc3)C(c3ccco3)C2)cc1 (stereo unspecified)	45%
COc1c(C(C)C)cc(N)cc1C(C)C	.
Cc1ccc(-n2c(SCc3cccc(F)c3)nc3c(c2=O)SCC3)cc1	33%!
CCCCC(CC)CNC(=O)c1ccc(Cn2c(=O)[nH]c3ccsc3c2=O)cc1 (stereo unspecified)	.
